Out of some 130,000 compounds screened, about 1,200 (0.92%) were called active.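 How the source made its calls: active means inhibition above the mean plus 3 SD, with well images judged a real hit on visual review (cut at about 60% in these data, passing the limit was not always enough); inconclusive means inhibition over the cutoff but images rejected on review; inactive means inhibition not above the cutoff.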 For the sample, actives were picked, then their nearest neighbours and some compounds at random.

The test can be described thus: insulin gene promoter suppression in islet cells – imaging, TRM-6 cells (human fetal islet line), eGFP reporter, cell count, primary screen (AID 1273;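 on normalized cell count: cells exposed to compound for 48 h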). As to conditions: at 2 µM, reporter expression induced with tamoxifen; inhibition: stronger effect = higher value; normalized cell count: measured here: cell count, toxicity.
In general, inhibition refers to the change of the read-out against control, counted positive when it falls. Regarding `Cc1nnsc1C(=O)N/N=C/c1cccc(C(F)(F)F)c1`, the inhibition was -86.7% (inactive) and the normalized cell count is 39.6%.

For `O=C(c1snnc1-c1ccccc1)N1CCOCC1`, the inhibition was -30.2% (inactive) and the normalized cell count was determined as 64.9%.

In the case of `CC(C)C(=O)NCc1cc(-c2ccc(Cl)cc2)no1`, the inhibition was 55% (inactive) and the normalized cell count is 86.2%.

As for `Cc1nc2ccccc2cc1O`, the inhibition is 67.9% (active) and the normalized cell count turned out to be 57.9%.

With `Cc1ccc(OC(=O)c2cc3ccccc3o2)cc1`, the inhibition was -79.3% (inactive) and the normalized cell count amounted to 174%.

In the case of `CN(C)CCNC(CC(=O)Nc1ccc(Cl)c(Cl)c1)C(=O)O` (stereo not given), the inhibition is 44.2% (inactive) and the normalized cell count turned out to be 104%.

Consider `Cc1cccc(NC(=O)CN2C(=O)c3ccccc3C2=O)c1C`, for which the inhibition was -28.6% (inactive) and the normalized cell count stood at 79%.

`CN(C)c1ccc(/C=N\S(=O)(=O)c2ccccc2)cc1`: the inhibition is -39.5% (inactive) and the normalized cell count came out at 46.9%.

In the case of `O=C(CN1CCSCC1)N/N=C/c1ccc(Cl)cc1`, the inhibition is 35.3% (inactive) and the normalized cell count was 92.4%.

Regarding `CN(C)CCNC(=O)C(C(=O)c1ccccc1)n1ccccc1=O` (stereo not given), the inhibition is 86.7% (active) and the normalized cell count is 49.3%.

On to `CCOC(=O)Cc1ncccc1C(=O)Nc1ccc(OC(F)(F)F)cc1`, for which the inhibition was 0% (inactive) and the normalized cell count turned out to be 62.2%.

On to `Cc1onc(-c2ccccc2)c1C(=O)N1CCOCC1`, for which the inhibition is -90% (inactive) and the normalized cell count came to 78.8%.

In the case of `CC(C(=O)NC1CCCC1)N(c1ccc(Oc2ccccc2)cc1)S(C)(=O)=O` (stereo not given), the inhibition was -15.8% (inactive) and the normalized cell count was determined as 67.6%.

As for `O=C(CC1C(=O)NCCN1Cc1ccc(-c2ccccc2)cc1)NCc1ccncc1` (stereo not given), the inhibition is 0% (inactive) and the normalized cell count was 65.4%.

On to `COC(=O)c1ccc(Cc2ccccc2)o1`, for which the inhibition was 92.9% (active) and the normalized cell count stood at 83.1%.

Turning to `Cc1nn(-c2ccccc2)c(Cl)c1/C=C/C(=O)c1ccc(O)cc1`, the inhibition was -70.4% (inactive) and the normalized cell count was 111%.

As for `Cc1cccc(C)c1NC(=O)C1(N(C(=O)c2ccccn2)c2ccc(O)cc2)CCCCC1`, the inhibition is 6.67% (inactive) and the normalized cell count was 38.5%.

Consider `CCOC(=O)c1cc2ccccc2nc1C`, for which the inhibition was 57.1% (inactive) and the normalized cell count turned out to be 47.1%.

In the case of `CCCN(CC(=O)Nc1ccc(OC)c(OC)c1)CC(=O)Nc1ccc(F)c(F)c1F`, the inhibition was -25% (inactive) and the normalized cell count was found to be 134%.

For `C/C(=C\C(=O)c1cccnc1)Nc1ccc(C)c(C)c1`, the inhibition was 85.7% (active) and the normalized cell count was 74%.

For the molecule `O=[N+]([O-])/C(N=Nc1ccccc1)=N\Nc1ccccc1`, the inhibition was 7.14% (inactive) and the normalized cell count was 142%.

Consider `CC(=O)c1ccc(N2CCN(S(=O)(=O)c3c(C)[nH]c(=O)[nH]c3=O)CC2)cc1`, for which the inhibition is -10% (inactive) and the normalized cell count was 114%.

Turning to `COc1ccccc1N(C)S(=O)(=O)c1ccc(Cl)c(C(=O)N2CCC(C(N)=O)CC2)c1`, the inhibition is 18.2% (inactive) and the normalized cell count is 83.5%.

For the molecule `Cc1ccc(C(=O)/C=C/c2c(C)nn(-c3ccccc3)c2Cl)cc1`, the inhibition is -16.7% (inactive) and the normalized cell count is 102%.

Regarding `CCOC(=O)c1nnn(-c2nonc2-n2cccc2)c1CN1CCC(C(=O)OCC)CC1`, the inhibition is 13.9% (inactive) and the normalized cell count worked out at 99.3%.

With `CCc1ccc(/C=C2\SC(N3CCOCC3)=NC2=O)cc1`, the inhibition is 16.7% (inactive) and the normalized cell count was found to be 199%.

`CN1C(=O)C(CC(=O)Nc2ccccc2)S/C1=N/c1nccs1` (stereo not given): the inhibition is -107% (inactive) and the normalized cell count stood at 120%.

On to `C=CCSc1nc2ccccc2[nH]1`, for which the inhibition was 81.8% (active) and the normalized cell count turned out to be 184%.

Turning to `Cc1nc2ccccc2cc1C(=O)N/N=C/c1ccc([N+](=O)[O-])cc1`, the inhibition was 75% (active) and the normalized cell count is 81%.

Take `O=C(Nc1ccc(F)cc1)N1CCCC(c2nc3c(nnn3Cc3ccccc3Cl)c(=O)[nH]2)C1` (stereo not given): the inhibition was -42.9% (inactive) and the normalized cell count turned out to be 122%.

In the case of `COc1ccc(N2CCN(c3ccc([N+](=O)[O-])cc3Cl)CC2)cc1`, the inhibition is 7.69% (inactive) and the normalized cell count is 106%.

`O=C(O)CSc1nnc(-c2ccc3c(c2)OCO3)n1-c1ccccc1`: the inhibition is 15% (inactive) and the normalized cell count amounted to 96.8%.

Consider `O=C(COC(=O)c1ccccn1)Nc1cccc2ccccc12`, for which the inhibition is -83.3% (inactive) and the normalized cell count stood at 96%.

Consider `O=C(CSc1nc2ccccc2[nH]1)c1cccs1`, for which the inhibition was 42.9% (inactive) and the normalized cell count was 105%.

For `CCCCn1c(CN2CCN(CCO)CC2)nc2ccccc21`, the inhibition is -68.6% (inactive) and the normalized cell count is 100%.

Regarding `CC(Sc1nnnn1C)C(=O)NC(=O)NC1CCCCC1` (stereo not given), the inhibition is 36.4% (inactive) and the normalized cell count is 91.5%.

Consider `C/C(=C\C(=O)c1ccccc1)Nc1cccc(O)c1`, for which the inhibition is -33.3% (inactive) and the normalized cell count turned out to be 193%.

Regarding `COC(=O)c1nc(NC(=O)c2ccc(F)cc2)n[nH]1`, the inhibition is 28.6% (inactive) and the normalized cell count turned out to be 129%.

With `Cc1cnc(C(=O)OCC(=O)Nc2ccc(Cl)cc2Cl)cn1`, the inhibition was 81.5% (active) and the normalized cell count is 20%.

In the case of `O=C(CSc1ccsc1[N+](=O)[O-])N1CCCCC1`, the inhibition was -33.3% (inactive) and the normalized cell count came to 80.7%.

Regarding `COc1ccc([N+](=O)[O-])cc1NC(=O)COC(=O)/C=C/c1ccco1`, the inhibition was -14.3% (inactive) and the normalized cell count came out at 128%.

In the case of `Cc1ccc(CNC(=O)CCNS(=O)(=O)c2ccc(Br)s2)cc1`, the inhibition was 37.5% (inactive) and the normalized cell count worked out at 94.3%.

In the case of `COc1ccc(-c2cn3cccnc3n2)cc1`, the inhibition is 23.5% (inactive) and the normalized cell count is 80.6%.

In the case of `Cc1nc2scc(-c3cccs3)c2c(=O)n1N`, the inhibition was 9.8% (inactive) and the normalized cell count was determined as 105%.

For `COc1cccc(N2CCN(C3CC(=O)N(c4ccc(Cl)cc4)C3=O)CC2)c1` (stereo not given), the inhibition is 30.8% (inactive) and the normalized cell count came to 118%.

On to `COc1ccc(S(=O)(=O)Nc2c(C)n(C)n(-c3ccccc3)c2=O)cc1`, for which the inhibition was 22.7% (inactive) and the normalized cell count was 104%.

In the case of `COc1cccc(NC(=O)c2ccc(Cn3cc([N+](=O)[O-])cn3)o2)c1`, the inhibition is -11.1% (inactive) and the normalized cell count came to 79.5%.

`Cc1cc([N+](=O)[O-])ccc1NC(=O)c1ccc(NC(=O)C(C)C)cc1`: the inhibition was 30% (inactive) and the normalized cell count is 120%.

In the case of `O=C(O)CSCC(=O)Nc1ccc(C(F)(F)F)cc1`, the inhibition was 29.4% (inactive) and the normalized cell count is 92.1%.

For the molecule `O=[N+]([O-])c1ccc(N2CCN(c3ccc(O)cc3)CC2)c(Cl)c1`, the inhibition is 86.7% (active) and the normalized cell count is 135%.

As for `O=C(CCN1C(=O)c2ccccc2C1=O)NCCCn1ccnc1`, the inhibition is -16.7% (inactive) and the normalized cell count worked out at 84.2%.

As for `Cc1ccc(S(=O)(=O)N(C)C)cc1NC(=O)COC(=O)C1COc2ccccc2O1` (stereo not given), the inhibition was -44.4% (inactive) and the normalized cell count worked out at 51.1%.

Regarding `CCN(CC)Cc1c(C(=O)OC)nnn1-c1nonc1N`, the inhibition was 72.4% (active) and the normalized cell count stood at 14.1%.

Take `CC1(C)CC(=O)c2cnc3nc4ccccc4n3c2C1`: the inhibition was 76.2% (active) and the normalized cell count is 56.3%.

`S=C(Nc1ccc2c(c1)OCO2)N1CCCC1`: the inhibition is -79% (inactive) and the normalized cell count is 73.4%.

(Values after PubChem BioAssay AID1273 (Columbia University Molecular Screening Center, 2008).)
